Test results as given in paper PMC7862700, “An all-to-all approach to the identification of sequence-specific readers for epigenetic DNA modifications on cytosine”.

How the values were obtained:
Assay in all cases: DAPPL (digital affinity profiling via proximity ligation, sequencing); 10 mM Tris-HCl pH 7.5, 50 mM NaCl, 1 mM DTT, 4% glycerol, room temperature, 30 min; GST-TFs on glutathione beads, 16-mer random dsDNA library, 0.1% formaldehyde crosslink after washing; high values mean tight binding
Conditions in all cases: protein: recombinant; tags: N-terminal GST; dsDNA, one strand shown
[1] = molecular target: T1, FLI1 (Homo sapiens, UniProt Q01543 1-452)
T1 sequence: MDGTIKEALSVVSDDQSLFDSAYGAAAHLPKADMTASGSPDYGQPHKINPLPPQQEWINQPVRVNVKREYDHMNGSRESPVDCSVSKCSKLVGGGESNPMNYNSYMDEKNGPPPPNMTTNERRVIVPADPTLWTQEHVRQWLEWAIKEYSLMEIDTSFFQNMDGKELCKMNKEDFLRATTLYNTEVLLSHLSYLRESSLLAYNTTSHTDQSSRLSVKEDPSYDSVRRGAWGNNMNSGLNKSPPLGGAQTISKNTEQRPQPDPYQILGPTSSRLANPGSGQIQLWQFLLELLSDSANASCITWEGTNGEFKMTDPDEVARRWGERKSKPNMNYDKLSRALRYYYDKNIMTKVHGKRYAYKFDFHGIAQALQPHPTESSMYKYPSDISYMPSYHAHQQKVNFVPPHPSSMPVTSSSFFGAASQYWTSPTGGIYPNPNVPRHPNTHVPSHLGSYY
Procedure, shortened: (§1)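 Binding signal is given per hexamer as its read frequency for a factor divided by its frequency in the tag-only sample. GST-fused human transcription factors were expressed in yeast, captured on glutathione beads, barcoded with DNA and pooled with that sample, then incubated with 200 nmole of a 16-mer random double-stranded DNA library in Tris/NaCl/DTT/glycerol buffer for 30 min at room temperature. The pools were then washed, crosslinked, proximity-ligated, amplified by PCR and sequenced on an Illumina NextSeq500.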

[2] = molecular target: T2, ELK1 (Homo sapiens, UniProt P19419 1-428)
T2 sequence: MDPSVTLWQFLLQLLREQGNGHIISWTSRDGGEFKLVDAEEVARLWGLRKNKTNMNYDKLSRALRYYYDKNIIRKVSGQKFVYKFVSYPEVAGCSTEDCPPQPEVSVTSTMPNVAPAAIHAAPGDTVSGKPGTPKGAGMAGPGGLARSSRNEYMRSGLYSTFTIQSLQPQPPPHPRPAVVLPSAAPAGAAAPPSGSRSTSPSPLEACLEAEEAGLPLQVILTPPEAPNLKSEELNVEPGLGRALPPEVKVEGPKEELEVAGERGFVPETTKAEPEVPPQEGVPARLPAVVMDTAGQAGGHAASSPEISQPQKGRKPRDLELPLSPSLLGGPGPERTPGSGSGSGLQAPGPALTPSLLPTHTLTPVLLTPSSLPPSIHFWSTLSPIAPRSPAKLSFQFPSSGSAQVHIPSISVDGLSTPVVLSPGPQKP
Procedure, shortened: as §1

[3] = molecular target: T3, GABPA (Homo sapiens, UniProt Q06546 1-454)
T3 sequence: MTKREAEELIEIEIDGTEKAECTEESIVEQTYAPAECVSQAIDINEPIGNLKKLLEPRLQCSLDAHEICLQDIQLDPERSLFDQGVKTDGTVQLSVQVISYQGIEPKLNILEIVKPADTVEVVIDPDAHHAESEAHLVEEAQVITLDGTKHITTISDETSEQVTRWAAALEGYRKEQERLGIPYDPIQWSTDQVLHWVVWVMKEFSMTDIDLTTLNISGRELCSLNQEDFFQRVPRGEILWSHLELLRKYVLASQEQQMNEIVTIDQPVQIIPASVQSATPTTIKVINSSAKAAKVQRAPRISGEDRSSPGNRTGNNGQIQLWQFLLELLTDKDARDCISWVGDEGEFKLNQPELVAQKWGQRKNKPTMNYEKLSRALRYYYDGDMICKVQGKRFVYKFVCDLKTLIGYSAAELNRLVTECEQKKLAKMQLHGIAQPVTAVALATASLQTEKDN
Procedure, shortened: as §1

[4] = molecular target: T4, ERG (Homo sapiens, UniProt P11308 1-479)
T4 sequence: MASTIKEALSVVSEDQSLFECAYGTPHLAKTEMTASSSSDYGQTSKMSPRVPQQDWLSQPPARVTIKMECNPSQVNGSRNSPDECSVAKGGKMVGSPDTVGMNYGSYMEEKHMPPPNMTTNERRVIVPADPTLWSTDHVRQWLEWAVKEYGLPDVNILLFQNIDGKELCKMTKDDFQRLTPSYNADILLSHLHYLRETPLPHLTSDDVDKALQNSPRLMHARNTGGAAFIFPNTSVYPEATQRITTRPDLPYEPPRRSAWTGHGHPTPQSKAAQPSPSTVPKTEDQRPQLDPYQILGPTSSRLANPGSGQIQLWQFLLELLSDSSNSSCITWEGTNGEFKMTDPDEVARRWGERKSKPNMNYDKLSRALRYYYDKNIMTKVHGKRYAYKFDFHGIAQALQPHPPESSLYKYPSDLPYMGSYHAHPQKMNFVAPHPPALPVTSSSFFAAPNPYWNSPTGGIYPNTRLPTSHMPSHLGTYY
Procedure, shortened: as §1

[5] = molecular target: ELF1 (Homo sapiens, UniProt P32519 1-619)
Procedure, shortened: as §1

[6] = molecular target: T5, EHF (Homo sapiens, UniProt Q9NZC4 1-300)
T5 sequence: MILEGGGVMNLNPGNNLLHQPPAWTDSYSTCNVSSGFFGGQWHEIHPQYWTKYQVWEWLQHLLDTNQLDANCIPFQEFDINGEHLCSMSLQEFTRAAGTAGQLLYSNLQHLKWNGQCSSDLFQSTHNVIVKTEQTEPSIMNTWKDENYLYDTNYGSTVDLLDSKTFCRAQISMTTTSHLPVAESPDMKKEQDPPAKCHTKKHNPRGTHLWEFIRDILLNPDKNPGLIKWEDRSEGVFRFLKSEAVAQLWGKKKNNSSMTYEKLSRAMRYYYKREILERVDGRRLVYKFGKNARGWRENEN
Procedure, shortened: as §1

[7] = molecular target: SPI1 (Homo sapiens, UniProt P17947 1-270)
Procedure, shortened: as §1

[8] = molecular target: SPIB (Homo sapiens, UniProt Q01892 1-262)
Procedure, shortened: as §1

[9] = molecular target: T6, ELK3 (Homo sapiens, UniProt P41970 1-407)
T6 sequence: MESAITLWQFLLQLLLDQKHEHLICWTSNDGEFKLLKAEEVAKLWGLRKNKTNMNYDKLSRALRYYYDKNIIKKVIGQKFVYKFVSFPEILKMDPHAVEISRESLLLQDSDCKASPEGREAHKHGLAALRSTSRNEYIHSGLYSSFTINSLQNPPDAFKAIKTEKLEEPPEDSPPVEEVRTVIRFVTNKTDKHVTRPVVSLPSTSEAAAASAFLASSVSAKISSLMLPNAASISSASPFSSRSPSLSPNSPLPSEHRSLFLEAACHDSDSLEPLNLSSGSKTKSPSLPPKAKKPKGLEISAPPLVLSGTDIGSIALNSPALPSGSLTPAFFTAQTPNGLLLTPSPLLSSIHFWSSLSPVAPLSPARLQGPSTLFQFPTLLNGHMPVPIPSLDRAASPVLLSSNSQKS
Procedure, shortened: as §1

[10] = molecular target: T7, FEV (Homo sapiens, UniProt Q99581 1-238)
T7 sequence: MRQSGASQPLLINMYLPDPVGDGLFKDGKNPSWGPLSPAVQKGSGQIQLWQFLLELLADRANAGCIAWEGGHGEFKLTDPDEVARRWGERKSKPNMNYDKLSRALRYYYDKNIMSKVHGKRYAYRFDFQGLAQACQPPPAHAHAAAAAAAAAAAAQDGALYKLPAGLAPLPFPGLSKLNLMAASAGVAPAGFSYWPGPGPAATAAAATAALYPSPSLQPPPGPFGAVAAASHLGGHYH
Procedure, shortened: as §1

[11] = molecular target: ETV5 (Homo sapiens, UniProt P41161 1-510)
Procedure, shortened: as §1

[12] = molecular target: T8, SPIC (Homo sapiens, UniProt Q8N5J4 1-248)
T8 sequence: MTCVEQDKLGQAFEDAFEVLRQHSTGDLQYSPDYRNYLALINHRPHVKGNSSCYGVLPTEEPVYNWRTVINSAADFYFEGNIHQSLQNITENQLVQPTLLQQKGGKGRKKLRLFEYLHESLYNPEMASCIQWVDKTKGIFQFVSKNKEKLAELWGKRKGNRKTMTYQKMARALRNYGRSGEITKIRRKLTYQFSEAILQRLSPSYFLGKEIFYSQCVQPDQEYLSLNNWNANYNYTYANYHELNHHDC
Procedure, shortened: as §1

[13] = molecular target: ELF4 (Homo sapiens, UniProt Q99607 1-663)
Procedure, shortened: as §1

[14] = molecular target: T9, ELK4 (Homo sapiens, UniProt P28324-2 1-405)
T9 sequence: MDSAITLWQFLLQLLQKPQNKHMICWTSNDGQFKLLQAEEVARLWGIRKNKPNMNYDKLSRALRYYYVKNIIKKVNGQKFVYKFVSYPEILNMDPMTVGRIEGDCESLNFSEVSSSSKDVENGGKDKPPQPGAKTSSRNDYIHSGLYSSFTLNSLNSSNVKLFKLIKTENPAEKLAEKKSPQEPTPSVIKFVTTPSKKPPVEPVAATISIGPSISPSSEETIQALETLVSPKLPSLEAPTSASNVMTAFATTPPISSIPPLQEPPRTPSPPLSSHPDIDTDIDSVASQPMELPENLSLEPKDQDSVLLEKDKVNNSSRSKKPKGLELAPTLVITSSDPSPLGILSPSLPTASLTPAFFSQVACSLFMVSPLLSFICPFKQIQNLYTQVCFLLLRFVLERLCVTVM
Procedure, shortened: as §1

[15] = molecular target: T10, ETV2 (Homo sapiens, UniProt O00321 1-342)
T10 sequence: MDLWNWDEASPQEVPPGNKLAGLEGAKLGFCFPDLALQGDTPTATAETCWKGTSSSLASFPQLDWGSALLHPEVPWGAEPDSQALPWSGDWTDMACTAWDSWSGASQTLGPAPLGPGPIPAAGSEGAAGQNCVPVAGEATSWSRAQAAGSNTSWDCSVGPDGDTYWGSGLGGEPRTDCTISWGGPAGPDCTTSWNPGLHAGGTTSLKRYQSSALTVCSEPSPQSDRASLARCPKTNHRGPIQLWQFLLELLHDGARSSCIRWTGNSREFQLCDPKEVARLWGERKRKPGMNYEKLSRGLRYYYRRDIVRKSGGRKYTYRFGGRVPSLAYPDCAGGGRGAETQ
Procedure, shortened: as §1

[16] = molecular target: T11, ELF3 (Homo sapiens, UniProt P78545 1-371)
T11 sequence: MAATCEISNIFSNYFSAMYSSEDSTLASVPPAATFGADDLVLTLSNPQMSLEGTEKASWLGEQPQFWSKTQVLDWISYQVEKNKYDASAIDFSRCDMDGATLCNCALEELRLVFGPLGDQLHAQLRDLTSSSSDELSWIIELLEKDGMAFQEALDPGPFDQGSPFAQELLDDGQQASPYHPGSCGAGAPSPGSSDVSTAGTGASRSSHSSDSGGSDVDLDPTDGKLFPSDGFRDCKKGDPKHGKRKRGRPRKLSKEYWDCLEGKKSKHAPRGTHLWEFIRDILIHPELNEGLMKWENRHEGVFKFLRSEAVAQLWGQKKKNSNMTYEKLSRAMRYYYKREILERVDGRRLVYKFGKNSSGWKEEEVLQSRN
Procedure, shortened: as §1

[17] = molecular target: ETV1 (Homo sapiens, UniProt P50549 1-477)
Procedure, shortened: as §1

ETV5, sequence (P41161 whole entry): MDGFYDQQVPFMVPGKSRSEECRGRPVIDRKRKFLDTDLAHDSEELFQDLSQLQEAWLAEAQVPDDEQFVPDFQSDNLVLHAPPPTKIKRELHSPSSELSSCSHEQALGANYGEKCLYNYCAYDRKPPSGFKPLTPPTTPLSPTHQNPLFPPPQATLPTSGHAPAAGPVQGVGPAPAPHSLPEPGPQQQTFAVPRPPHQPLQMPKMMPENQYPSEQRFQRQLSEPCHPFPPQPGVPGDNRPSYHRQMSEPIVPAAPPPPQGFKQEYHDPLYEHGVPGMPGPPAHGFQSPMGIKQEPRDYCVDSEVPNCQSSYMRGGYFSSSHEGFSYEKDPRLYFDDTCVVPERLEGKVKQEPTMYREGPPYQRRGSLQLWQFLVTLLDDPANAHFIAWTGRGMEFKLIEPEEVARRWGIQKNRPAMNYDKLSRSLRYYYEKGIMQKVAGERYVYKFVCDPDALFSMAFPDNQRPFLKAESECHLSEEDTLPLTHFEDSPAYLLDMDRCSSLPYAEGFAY
ETV1, sequence (P50549 whole entry): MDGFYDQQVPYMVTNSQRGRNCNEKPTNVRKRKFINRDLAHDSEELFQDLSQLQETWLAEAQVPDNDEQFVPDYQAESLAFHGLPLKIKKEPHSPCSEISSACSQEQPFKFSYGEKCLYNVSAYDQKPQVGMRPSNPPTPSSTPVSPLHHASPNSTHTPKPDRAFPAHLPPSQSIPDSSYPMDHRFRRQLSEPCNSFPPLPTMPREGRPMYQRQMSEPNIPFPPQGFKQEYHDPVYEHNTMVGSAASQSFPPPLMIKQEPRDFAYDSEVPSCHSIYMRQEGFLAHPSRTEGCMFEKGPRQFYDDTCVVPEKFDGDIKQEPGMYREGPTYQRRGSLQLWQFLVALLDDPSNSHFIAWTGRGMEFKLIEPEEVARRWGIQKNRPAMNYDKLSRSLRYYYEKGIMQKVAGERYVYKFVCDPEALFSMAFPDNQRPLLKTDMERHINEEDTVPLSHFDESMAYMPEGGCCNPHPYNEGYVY
SPIB, sequence (Q01892 whole entry): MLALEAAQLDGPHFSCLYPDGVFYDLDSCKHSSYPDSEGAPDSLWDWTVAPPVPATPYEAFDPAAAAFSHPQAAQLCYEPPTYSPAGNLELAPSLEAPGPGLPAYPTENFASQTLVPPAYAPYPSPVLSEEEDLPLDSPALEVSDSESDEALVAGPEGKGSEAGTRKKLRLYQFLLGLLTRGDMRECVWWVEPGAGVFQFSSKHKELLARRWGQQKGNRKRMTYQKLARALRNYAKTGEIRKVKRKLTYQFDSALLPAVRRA
ELF4, sequence (Q99607 whole entry): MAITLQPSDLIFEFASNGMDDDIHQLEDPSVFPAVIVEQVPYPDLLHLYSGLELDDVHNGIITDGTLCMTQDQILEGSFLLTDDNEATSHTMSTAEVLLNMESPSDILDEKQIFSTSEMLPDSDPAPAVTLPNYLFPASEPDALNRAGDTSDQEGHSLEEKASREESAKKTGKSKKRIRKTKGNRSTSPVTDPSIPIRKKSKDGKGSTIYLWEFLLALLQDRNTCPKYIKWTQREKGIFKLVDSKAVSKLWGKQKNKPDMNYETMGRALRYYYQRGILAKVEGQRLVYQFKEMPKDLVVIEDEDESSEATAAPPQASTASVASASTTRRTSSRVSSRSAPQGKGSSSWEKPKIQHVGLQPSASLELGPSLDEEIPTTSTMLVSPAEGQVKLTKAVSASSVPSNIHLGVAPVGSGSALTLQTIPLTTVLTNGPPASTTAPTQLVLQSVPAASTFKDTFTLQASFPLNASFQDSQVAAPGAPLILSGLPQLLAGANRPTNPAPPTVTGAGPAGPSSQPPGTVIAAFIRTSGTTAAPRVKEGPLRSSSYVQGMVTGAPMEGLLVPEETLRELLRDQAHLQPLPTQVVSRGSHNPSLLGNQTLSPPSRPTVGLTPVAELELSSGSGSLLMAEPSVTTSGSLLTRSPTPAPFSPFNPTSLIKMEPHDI
ELF1, sequence (P32519 whole entry): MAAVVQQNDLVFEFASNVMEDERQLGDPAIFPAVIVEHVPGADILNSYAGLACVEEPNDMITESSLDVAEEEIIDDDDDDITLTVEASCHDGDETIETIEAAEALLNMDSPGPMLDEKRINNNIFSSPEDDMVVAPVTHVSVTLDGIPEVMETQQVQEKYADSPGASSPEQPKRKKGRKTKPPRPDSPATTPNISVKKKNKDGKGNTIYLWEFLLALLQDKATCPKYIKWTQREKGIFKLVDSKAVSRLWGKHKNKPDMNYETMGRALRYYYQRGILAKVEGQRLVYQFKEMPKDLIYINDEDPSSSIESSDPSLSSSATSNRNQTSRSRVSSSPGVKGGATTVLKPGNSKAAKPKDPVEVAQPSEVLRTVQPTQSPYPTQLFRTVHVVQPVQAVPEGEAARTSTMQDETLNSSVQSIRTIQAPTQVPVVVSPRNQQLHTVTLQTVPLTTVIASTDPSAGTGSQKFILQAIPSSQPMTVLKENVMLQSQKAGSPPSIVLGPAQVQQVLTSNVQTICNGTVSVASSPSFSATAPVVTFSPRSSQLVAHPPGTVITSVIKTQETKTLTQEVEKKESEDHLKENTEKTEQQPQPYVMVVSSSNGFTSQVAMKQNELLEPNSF

| Sequence | binding signal [1] | binding signal [2] | binding signal [3] | binding signal [4] | binding signal [5] | binding signal [6] | binding signal [7] | binding signal [8] | binding signal [9] | binding signal [10] | binding signal [11] | binding signal [12] | binding signal [13] | binding signal [14] | binding signal [15] | binding signal [16] | binding signal [17] |
| --- | --- | --- | --- | --- | --- | --- | --- | --- | --- | --- | --- | --- | --- | --- | --- | --- | --- |
| TGCGGA | 1.35 fold enrichment (6-mer frequency, TF over GST control) | 1.27 fold enrichment (6-mer frequency, TF over GST control) | 1.2 fold enrichment (6-mer frequency, TF over GST control) | 1.37 fold enrichment (6-mer frequency, TF over GST control) | 1.32 fold enrichment (6-mer frequency, TF over GST control) | 1.37 fold enrichment (6-mer frequency, TF over GST control) | 1.85 fold enrichment (6-mer frequency, TF over GST control) | 1.29 fold enrichment (6-mer frequency, TF over GST control) | 1.23 fold enrichment (6-mer frequency, TF over GST control) | 1.19 fold enrichment (6-mer frequency, TF over GST control) | 1.47 fold enrichment (6-mer frequency, TF over GST control) | 1.44 fold enrichment (6-mer frequency, TF over GST control) | 1.24 fold enrichment (6-mer frequency, TF over GST control) | 1.13 fold enrichment (6-mer frequency, TF over GST control) | 1.37 fold enrichment (6-mer frequency, TF over GST control) | 1.74 fold enrichment (6-mer frequency, TF over GST control) | 1.37 fold enrichment (6-mer frequency, TF over GST control) |
| ACTGAC | 1.13 fold enrichment (6-mer frequency, TF over GST control) | 1.14 fold enrichment (6-mer frequency, TF over GST control) | 1.22 fold enrichment (6-mer frequency, TF over GST control) | 1.17 fold enrichment (6-mer frequency, TF over GST control) | 1.22 fold enrichment (6-mer frequency, TF over GST control) | 1.16 fold enrichment (6-mer frequency, TF over GST control) | 1.26 fold enrichment (6-mer frequency, TF over GST control) | 1.21 fold enrichment (6-mer frequency, TF over GST control) | 1.11 fold enrichment (6-mer frequency, TF over GST control) | 1.26 fold enrichment (6-mer frequency, TF over GST control) | 1.19 fold enrichment (6-mer frequency, TF over GST control) | 1.24 fold enrichment (6-mer frequency, TF over GST control) | 1.23 fold enrichment (6-mer frequency, TF over GST control) | 1.11 fold enrichment (6-mer frequency, TF over GST control) | 1.3 fold enrichment (6-mer frequency, TF over GST control) | 1.14 fold enrichment (6-mer frequency, TF over GST control) | 1.25 fold enrichment (6-mer frequency, TF over GST control) |
